The list is not random: actives were taken first. Their share in the collection is about 12%.
AmpC inh no detg = AmpC beta-lactamase inhibition without detergent; P00811; AmpC nitrocefin hydrolysis, absorbance 480 nm, 0.0001% Triton; Potency, µM (series often up to 57.1 µM), inactives show at the top dose activity change, negative = inhibition, hits mostly inhibitors; 0.52% of 330,000 active; AID 485341;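 also: plate controls were no compound for no effect and no enzyme for full effect; nearly all actives have a fitted effect of over 20% in size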
Target sequence (P00811 whole entry, looked up): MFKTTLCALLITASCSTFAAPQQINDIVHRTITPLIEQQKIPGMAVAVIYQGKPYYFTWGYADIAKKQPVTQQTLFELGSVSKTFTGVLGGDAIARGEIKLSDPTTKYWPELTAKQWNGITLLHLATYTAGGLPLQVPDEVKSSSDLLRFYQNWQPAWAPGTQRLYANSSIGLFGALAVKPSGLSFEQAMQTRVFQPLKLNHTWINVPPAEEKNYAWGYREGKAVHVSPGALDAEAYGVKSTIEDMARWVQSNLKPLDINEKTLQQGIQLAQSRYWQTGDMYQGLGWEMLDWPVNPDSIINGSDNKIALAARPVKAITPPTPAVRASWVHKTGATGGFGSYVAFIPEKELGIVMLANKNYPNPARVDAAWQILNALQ
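20 mM phosphate pH 7.0 + 0.01% (detergent screen) or 0.0001% Triton X-100; 5.3 nM AmpC reagent; cpd preinc 15 min RT; nitrocefin (800 uM stock) to start; A480 q20 s × 4 min; Activity was normalised to no-enzyme and no-compound control wells.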
Pf growth 48h = inhibits P. falciparum growth in the first generation, 48 h. P. falciparum luciferase growth in erythrocytes, 48 h. AID 504832. 5.9% of 310,000 active. Potency, µM (doses to about 28.7 µM), for inactives: at the top dose activity change, negative = inhibition, hits mostly inhibitors; also: % is scaled to controls: 0 for no effect and ±100 for the full control effect
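Luciferase-expressing P. falciparum in infected erythrocytes (2% hematocrit, 0.1% parasitemia final) in RPMI 1640/0.5% Albumax were exposed to compound for 48 hours at 37 C, 5% CO2; growth read as luminescence.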
AmpC detergent = blocks E. coli AmpC beta-lactamase in detergent assay | P00811 | AmpC hydrolysis of nitrocefin, absorbance 480 nm, 0.01% Triton | Potency, µM (top dose mostly 114 µM), inactives show top-dose activity change, negative = inhibition, usual class: inhibitors | 0.041% of 370,000 active;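 also: 0% = no-compound wells and -100% = no-enzyme wells; nearly all actives have a fitted effect of over 25% in size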
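20 mM phosphate pH 7.0 + 0.01% (detergent screen) or 0.0001% Triton X-100; 5.3 nM AmpC reagent; cpd preinc 15 min RT; nitrocefin (800 uM stock) to start; A480 q20 s × 4 min; Activity was normalised to no-enzyme and no-compound control wells.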
SARS PLpro yeast = SARS-CoV PLP inhibition in yeast. S. cerevisiae expressing SARS-CoV PLpro, growth rescue. Potency, µM (doses to about 32.9 µM), inactives show top-dose activity, positive = growth rescue, usual class: activators. 0.19% of 330,000 active. AID 485353; calls by dose curve; also: 0% is about no effect; nearly all actives have a fitted effect of over 55% in size
Pf growth 96h = inhibits malaria parasite growth, 96 h. P. falciparum luciferase reporter growth, 96 h. Potency, µM (doses to about 28.7 µM), without a hit: at the top dose activity change, negative = inhibition, hits mostly inhibitors. 6.9% of 320,000 active; also: % is scaled to controls: 0 for no effect and ±100 for the full control effect
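96 h incubation, 37 C, 5% CO2, of luciferase-reporter P. falciparum-infected RBCs (2% hematocrit, 0.05% parasitemia final) with test compounds; endpoint luminescence.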
Sm TGR inh = blocks Schistosoma mansoni thioredoxin glutathione reductase; 3% of 360,000 active; purified TGR, DTNB reduction, TNB absorbance 405 nm; Potency, µM (series often up to 114 µM), for the others: at the top dose activity change, negative = inhibition, usual class: inhibitors; Q962Y6; AID 485364; also: % is scaled to controls: 0 for no effect and ±100 for the full control effect; nearly all actives have a fitted effect of over 60% in size
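First, TGR (20 nM dispensed) and NADPH were mixed with compound. Second, a 15 min room-temperature incubation followed. Third, further NADPH and then DTNB were added to start the reaction. Finally, TNB absorbance was monitored kinetically.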
An asterisk follows results filed as active; ? = inconclusive; · = no result shown. Unless noted, calls follow the shape of the dose curve; as a rule, active = well fitted curve in the direction sought with a large enough effect; inconclusive = small, poorly fitted or top-dose-only effect, or another doubt; inactive = no such curve, though single readings can be large; an effect the other way counts as inactive or inconclusive. Potency is read from the fitted curve at half-maximal effect.

SMILES	AmpC inh no detg	Pf growth 48h	AmpC detergent	SARS PLpro yeast	Pf growth 96h	Sm TGR inh
O=Cc1c(NCc2ccc(F)cc2)c2ccccc2[nH]c1=O	-9%	-12%	-4%	3%	10µM*	3%
O=C(COc1ccc(Br)cc1)c1ccc2c(c1)CCCC2	-15%	33%	?	-2%	8.3µM*	45%
CCc1ccc(OCC(=O)N/N=C\c2ccco2)c([N+](=O)[O-])c1	-23%	22%	?	-33%	14%	-24%
CCN(C(=O)COC(=O)CSc1ccc(F)cc1)c1c(N)n(Cc2ccccc2)c(=O)[nH]c1=O	5%	-8%	-3%	-1%	-5%	-13%
O=C(CSc1ccc2nnc(CCNC(=O)c3ccccc3)n2n1)NCc1ccccc1	12%	-29%	4%	6%	?	0%
COc1cccc(Oc2cncnc2-c2ccc(OC)cc2O)c1	-4%	5.2µM*	-11%	-28%	80%	-21%
CCC1(C(=O)OC)NC(c2ccco2)C2C(=O)N(c3ccccc3)C(=O)C21 (centres undefined)	-5%	9%	-13%	7%	-21%	0%
Cc1ccc(S(=O)(=O)N(CC#N)CC#N)cc1	-9%	16%	1%	0%	261%	-5%
Cc1cc(C)cc(NC(=O)C(=O)NCC(c2ccc3c(c2)OCO3)N2CCOCC2)c1 (centres undefined)	·	·	0%	·	·	-1%
CCCCNC(=O)NS(=O)(=O)c1ccc(NC(=O)C(NC(N)=O)C(C)CC)cc1 (centres undefined)	-20%	8%	-8%	-2%	0%	0%
CCOC(=O)/C(C)=C1\NC(C)(C)Cc2ccccc21	?	?	25µM*	0%	?	2%
O=C(CCN1CCCCC1)c1ccccc1	-5%	·	-7%	5%	-9%	0%
CC(=O)Nc1ccc(NC(=O)c2c(C)noc2C)cc1	0%	4.7µM*	-7%	2%	?	1%
O=C(Cn1c(NCCCO)nc2ccccc21)c1ccc(Cl)cc1	32%	?	-15%	2%	0%	6%
Cc1ccccc1NC(=O)CC1SC(=O)N(c2ccccc2)C1=O (centres undefined)	-22%	57%	3%	-14%	·	5µM*
Cc1ccccc1CN1C[C@@H]2C[C@@H](c3cn[nH]c3-c3ccccc3)N3CCC[C@@]23C1=O	24%	1.7µM*	-7%	1%	?	1%
Cc1ccc(S(=O)(=O)N2CCN(C(=O)CSc3ncc(C(F)(F)F)cc3Cl)CC2)cc1	8%	?	4%	0%	?	35µM*
Cc1cc(C)c2[nH]c(=O)c(CN(Cc3ccc4c(c3)OCO4)Cc3nnnn3C3CCCC3)cc2c1	0%	12µM*	?	3%	0%	5%
C=C(C)COc1ccc(-c2ncncc2-c2ccc(Cl)cc2)c(O)c1	-18%	5.2µM*	-7%	-3%	2.3µM*	-9%
O=C(Nc1cccnc1)c1cc(-c2cccc(Br)c2)nc2ccccc12	-15%	3.7µM*	3%	-11%	1%	-2%
Cc1ccc(C)c(Cn2nnc3c(=O)[nH]c(C(=O)NCc4ccco4)nc32)c1	-23%	-10%	?	2%	?	?
CO/N=C(\C(=O)N[C@@H]1C(=O)N2C(C(=O)O)=C(COC(C)=O)CS[C@@H]12)c1csc(N)n1	·	1%	·	·	0%	·
OCl	·	12%	·	·	10%	·
O=S(=O)(CCc1nc2ccccc2o1)c1ccc2ccccc2c1	-20%	5%	-5%	-2%	·	2%
COc1cc(NC2c3ncccc3C(=O)N2Cc2ccco2)cc(OC)c1 (centres undefined)	14%	?	1%	6%	3.7µM*	45µM*
SMILES	AmpC inh no detg	Pf growth 48h	AmpC detergent	SARS PLpro yeast	Pf growth 96h	Sm TGR inh
CCCNC(=O)c1c(C)cc(=O)oc1C	-10%	33%	-8%	4%	6.6µM*	0%
COc1ccc(C2(c3ccc(OC)cc3)NC(=O)N(CC(=O)N(C)C3CCC(C)CC3)C2=O)cc1 (centres undefined)	43%	10µM*	7%	4%	?	5%
COc1ccccc1N1CCN(C2CCCN(C(=O)CCc3ccccn3)C2)CC1 (centres undefined)	49%	-10%	-1%	-8%	-22%	-35%
CN(c1ccccc1C(=O)N1CCN(c2ccccc2F)CC1)S(=O)(=O)c1ccccc1	140%	-29%	-3%	-6%	10µM*	-1%
COc1ccc2c(c1)CC(C(=O)NCCN1CCN(c3cccc(C)c3C)CC1)CO2 (centres undefined)	·	·	2%	·	·	-2%
Cc1c(O)c(CN2CCCCC2)cc2c3c(c(=O)oc12)CCC3	-10%	10µM*	?	9%	9.3µM*	8%
COc1ccccc1COCC(O)CNCC1(N2CCCCC2)CCCCC1 (centres undefined)	0.14µM*	?	0%	-3%	120%	-5%
Cc1cc(C)nc(N/N=C/C=C/c2ccccc2)n1	-25%	2%	-1%	-33%	?	-8%
O=C(Nc1cccc(O)c1)c1ccc2c(c1)C(=O)N(Cc1ccco1)C2=O	-49%	-6%	0%	-1%	9.3µM*	-27%
CN(C)CCCN(C(=O)c1ccc(S(=O)(=O)N2CCc3ccccc32)cc1)c1nc2c(Cl)cccc2s1	147%	?	-3%	2%	?	7%
COc1ccc(C(C(=O)NC2CCCCC2)N(Cc2ccco2)C(=O)c2ccccn2)c(OC)c1 (centres undefined)	75%	-26%	-1%	1%	163%	-23%
COC(=O)C1=C(C(=O)OC)[C@@H]2N(C)c3ccc(OC)cc3[C@@]23C[C@@H](C(=O)OC)N(C(=O)C2CCC2)C3=N1	183%	?	-5%	2%	51%	8%
CC(C)Cn1cc(C(=O)NCc2cccs2)c2c3ccccc3n(C)c2c1=O	-1%	?	2%	-10%	8.3µM*	-3%
Cc1ccc2cc(CN(C(=O)c3cccc(Cl)c3)c3ccccc3)c(=O)[nH]c2c1	·	·	16%	·	·	-1%
CC(C)c1ccc(N2C(=O)CC(Sc3nc4ccccc4o3)C2=O)cc1 (centres undefined)	-38%	37%	-5%	-26%	?	?

From PubChem BioAssay
